Data as given in PubChem BioAssay AID1851 (National Center for Advancing Translational Sciences (NCATS), 2009).
“And” between values parts separate entries of the source, which are not always exact repeats. Equal values may be shown once. Among all 16,000 compounds or so, about 5,800 (36%) were called active. Another 23% or so got no clear call; they are omitted. The list shows a part of the results. A number with no mark means an inactive call. Calls follow the shape of the dose curve; as a rule, active = well fitted curve in the direction sought with a large enough effect; inconclusive = small, poorly fitted or top-dose-only effect, or effect the other way; inactive = no such curve, though single readings can be large or run the other way.

molecular target: Cytochrome P450 2C19 (Homo sapiens) (UniProt P33261); assay: Cytochrome panel assay with activity outcomes; details: recombinant CYP, pro-luciferin dealkylation, luminescence, p450-cyp2c19; series mostly up to 57.1 µM
% is scaled to controls: 0 for no effect and ±100 for the full control effect.

Sequence of Cytochrome P450 2C19 (Homo sapiens) (P33261 whole entry, looked up): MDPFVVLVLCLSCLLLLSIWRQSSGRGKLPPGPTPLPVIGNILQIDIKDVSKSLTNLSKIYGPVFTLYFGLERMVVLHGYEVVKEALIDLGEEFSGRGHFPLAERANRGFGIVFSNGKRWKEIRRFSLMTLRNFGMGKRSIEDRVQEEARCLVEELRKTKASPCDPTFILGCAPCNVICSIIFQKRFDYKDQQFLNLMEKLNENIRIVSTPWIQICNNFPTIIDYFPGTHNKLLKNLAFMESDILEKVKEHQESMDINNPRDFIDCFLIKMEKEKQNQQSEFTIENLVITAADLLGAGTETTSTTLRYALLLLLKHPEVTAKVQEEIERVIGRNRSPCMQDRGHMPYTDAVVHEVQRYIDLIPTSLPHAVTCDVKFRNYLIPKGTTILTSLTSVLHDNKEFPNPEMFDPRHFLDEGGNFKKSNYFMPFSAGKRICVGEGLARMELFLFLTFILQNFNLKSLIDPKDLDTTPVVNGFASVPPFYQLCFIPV

Row | Structure (SMILES) | activity, negative = inhibition | AC50
1 | CN(C)Cc1ccccc1-c1cc(NCc2cccs2)ncn1 |  | inactive
2 | N#Cc1c(Cl)cccc1-n1ccnc1 |  | 8.91 µM (active)
3 | CC(=O)OC[C@@H]1O[C@@H](O/N=C2/C[C@@H](O)[C@@H](O)[C@@H]3[C@@H]4C(=O)N(C[C@@H]5CCCO5)C(=O)[C@H]4CC[C@@H]23)[C@H](OC(C)=O)[C@H](OC(C)=O)[C@@H]1OC(C)=O | 3.68% [at 11.4 µM] | 
4 | c1ccc(-n2ncc3c2ncn2cnnc32)cc1 |  | inactive
5 | COc1ccc(-c2nc3cnc(N4CCNCC4)nc3n(C3CC3)c2=O)cc1 |  | inactive
6 | Cc1noc(C)c1C(=O)N1CCC2(CC1)CN(c1ncccn1)C2 |  | inactive
7 | Nc1n[nH]c2ccccc12 | -23.5% [at 11.4 µM] | 
8 | COc1nc(C)nc(Cl)c1NC1=NCCN1 |  | inactive
9 | CC1(C)CC(=O)c2cn3ncnc3nc2C1 |  | 15.8 µM (active)
10 | O=C(Nc1nnc(SCc2ccc(Cl)cc2Cl)s1)C1COc2ccccc2O1 (stereo not drawn) |  | 2.51 µM (active)
11 | CCOC(=O)c1c(NC(=O)c2c(Br)cnn2C)c(C#N)nn1-c1ccccc1 |  | 11.2 µM (active)
12 | CN[C@H](CC(=O)O)C(=O)O |  | inactive
13 | CCC(=O)NC(=S)Nc1ccc(NC(=O)COc2ccc(Cl)cc2Cl)cc1 |  | 2.82 µM (active)
14 | CC(=O)Nc1ccc(N2CCCCC2)cc1 |  | 31.6 µM (active)
15 | Cc1nn(C)c(Oc2cccc(Cl)c2)c1C=O |  | 6.31 µM (active)
16 | CC1(C)O[C@@H]2O[C@H]([C@H](O)CO/N=C3/[C@H]4O[C@@H]4[C@@H](O)[C@H]4[C@H]3CCn3c(=O)n(-c5ccccc5)c(=O)n34)[C@@H](O)[C@@H]2O1 | -36.7% [at 11.4 µM] | 
17 | Cc1ccc(C2C3=C(CCCC3=O)Nc3nc(SCC(=O)NCc4ccco4)[nH]c(=O)c32)cc1 (stereo not drawn) |  | inactive
18 | COc1cnc(-c2ccccn2)nc1Oc1ccc(Cl)c2ccccc12 |  | 14.1 µM (active)
19 | O=C(CSc1nc2ccccc2[nH]1)Nc1c(F)cccc1F |  | 8.91 µM (active)
20 | C[C@@H](Cc1ccccc1)Nc1ncnc2c1ncn2[C@@H]1O[C@@H](CO)[C@H](O)[C@@H]1O |  | inactive
21 | Cn1c(CNS(=O)(=O)c2ccc(Cl)cc2)n[nH]c1=S |  | inactive
22 | Clc1ccc2c(c1)C=Nc1c(NCc3ccccc3)ncnc1O2 |  | inactive
23 | COc1ccc(Oc2ncc3nc(-c4cccs4)c(=O)n(C)c3n2)cc1 |  | inactive
24 | CC(C)NC[C@H](O)c1ccc(NS(C)(=O)=O)cc1 |  | inactive
25 | COc1cc(NC(=O)c2ccccc2)c(OC)cc1NC(=O)CN1CCN(c2ccccn2)CC1 |  | 17.8 µM (active)

Row | Structure (SMILES) | activity, negative = inhibition | AC50
26 | CC1=Nc2ccccc2/C1=C\c1nc(-c2ccc(C(F)(F)F)cc2)oc1O |  | 14.1 µM (active)
27 | CCCCC1=NN2C(=N)CC(=O)N=C2S1 |  | inactive
28 | NC(N)=NN=Cc1c(Cl)cccc1Cl |  | inactive
29 | CC(C)NC(=O)N1CCCC2(CCN(C(=O)c3cccn3C)CC2)C1 |  | inactive
30 | Cc1nc(-c2c(C(F)(F)F)noc2-c2ccc(O)cc2O)cs1 |  | 1.26 µM (active)
31 | COc1ccccc1N1CCN(CCn2c(=O)[nH]c3c([nH]c4ccccc43)c2=O)CC1 |  | inactive
32 | Nc1cc2c(nc3c4ccccc4c(N)cc3[n+]2-c2cccc3ccccc23)c2ccccc12 (tested in a mixture with another compound) |  | 1 µM (active)
33 | COc1ccc2c(c1OC)C(=O)OC2[C@H]1c2c(cc3c(c2OC)OCO3)CCN1C (stereo partly drawn) |  | 2.51 µM (active)
34 | O=c1n(CCCN2CCN(c3cccc(Cl)c3)CC2)nc2ccccn12 |  | inactive
35 | O=S(=O)(c1ccccc1)N1CCC2(CC1)CN(C(c1ccccc1)c1ccccc1)C2 |  | inactive
36 | CC1(C)CO[C@H](CC(=O)O)CN1 |  | 5.01 µM (active)
37 | C[N+]1(C)CCC(OC(=O)C(c2ccccc2)c2ccccc2)CC1 |  | inactive
38 | O=C1/C(=C/c2ccccc2)[C@@H](NC2CCCCC2)c2ccccc21 |  | 1.26 µM (active)
39 | COc1ccc(Oc2ncc3nc(CCc4ccccc4)c(=O)n(C4CC4)c3n2)cc1 |  | 1.58 µM (active)
40 | C#CCSc1nnc(-c2sc(-c3ccccc3)nc2C)n1C |  | 2.51 µM (active)
41 | CCOC(=O)c1ccccc1N/C=C1\CCCCC1=O |  | 22.4 µM (active)
42 | CNc1nc(-c2ccccc2C)nc2ccccc12 |  | 10 µM (active)
43 | COc1ccc(-n2c(=O)c(C)nc3cnc(N4CCOCC4)nc32)cc1 |  | inactive
44 | Nc1ccc(Oc2ccc3nc(-c4ccccc4)c(-c4ccc([N+](=O)[O-])cc4)nc3c2)cc1 |  | 3.55 µM (active)
45 | Nc1ccc(C(=O)NCC(=O)O)cc1 | 5.57% [at 25.6 µM] | 
46 | CCN1CCc2nc(N)oc2CC1 |  | inactive
47 | O=c1onc2cnc3ccccc3n12 |  | inactive
48 | N#Cc1cc(-c2ccc(Cl)cc2)cnc1Sc1ccccc1 |  | 4.47 µM (active)
49 | CCN1C(=O)/C(=C/C=C2/SCCN2C)SC1=S |  | 14.1 µM (active)
50 | COc1ccccc1N1CCN(C[C@@H](O)COc2cccc3ccccc23)CC1 |  | 6.31 µM (active) and 7.94 µM (active) and 1.58 µM (active)

Row | Structure (SMILES) | activity, negative = inhibition | AC50
51 | COc1ccc(-c2cc(C(F)F)nc(-n3nc(C)cc3C)n2)cc1 |  | 28.2 µM (active)
52 | Cc1ccc(-n2c(=O)[nH]cc(C(=O)N3CCc4ccccc43)c2=O)cc1 |  | inactive
53 | COCc1nnc(NC(=O)c2ccc(S(=O)(=O)N3CCCCCC3)cc2)o1 |  | inactive
54 | COc1ccc(NC(=O)N2CC[C@@]3(CCCN(S(C)(=O)=O)C3)C2)cc1 |  | inactive
55 | CN(C1CCCCC1)S(=O)(=O)c1ccc(NC(=S)NC(=O)c2cccs2)cc1 |  | 3.55 µM (active)
56 | COc1ccc(O[C@H]2C=C[C@@H](c3ccccc3)O[C@H]2COC(=O)CC/C(C)=N\O[C@@H](C)c2cn([C@H](CO)Cc3ccccc3)nn2)cc1 |  | 63.1 nM (active) and 631 nM (active)
57 | Cc1ccccc1-c1cc(C(=O)Nc2nc3c(s2)CCCC3)c2ccccc2n1 |  | 4.47 µM (active)
58 | COc1ccc2[nH]cc(CCNc3ncncc3-c3ccccc3CN(C)C)c2c1 |  | 10 µM (active)
59 | O=C(c1ccco1)N1CCC2(CC1)CN(C(c1ccccc1)c1ccccc1)C2 |  | inactive
60 | CCCCOC(=O)c1cc2c(cn1)[nH]c1ccccc12 |  | 5.01 µM (active)
61 | Clc1ccc(-c2nnc(CCc3ccccc3)o2)c(Cl)c1 |  | 1.41 µM (active)
62 | COc1ccccc1CNC(=O)c1cc2c(C)nn(Cc3ccc(F)cc3)c2s1 |  | 11.2 µM (active)
63 | O=C(Nc1nc(-c2ccccc2)cs1)c1cccc([N+](=O)[O-])c1 |  | 1.58 µM (active)
64 | Cc1cccc(C)c1NC(=O)C(NC=O)c1ccccc1Cl (stereo not drawn) |  | 7.94 µM (active)
65 | C1CNCCOCCNCCN1 |  | inactive
66 | N#Cc1c(-c2ccccc2)nc(-c2ccccc2)[nH]c1=O |  | inactive
67 | CN(C)Cc1ccccc1-c1cncnc1NCc1cccs1 |  | inactive
68 | Cn1c(=O)n2n(c1=O)[C@H]1[C@H](O)[C@H]3O[C@@H]3/C(=N/OC[C@@H](O)COCc3ccco3)[C@@H]1CC2 | -21.1% [at 11.4 µM] | 
69 | O=C(O)c1ccc(NS(=O)(=O)Cc2ccccc2)cc1 | -9.9% [at 11.4 µM] | 
70 | CCOC(=O)c1cc(CC)sc1NC(=O)C(c1ccccc1)c1ccccc1 |  | 8.91 µM (active)
71 | CCSC[C@@H](N)C(=O)O | 17.8% [at 11.4 µM] | 
72 | COc1ccc(NC(=O)N2CCC3(CC2)CCN(S(C)(=O)=O)CC3)cc1 |  | 3.16 µM (active)
73 | CCC[C@@H]1O[C@@H]2C[C@@H]3[C@H]4CCC5=CC(=O)C=C[C@@]5(C)[C@H]4[C@H](O)C[C@@]3(C)[C@@]2(C(=O)CO)O1 |  | inactive
74 | O=C1c2ccccc2C(=O)N1CCCCN(C(=O)c1cccc([N+](=O)[O-])c1)c1ccc(Cl)cc1 |  | 3.16 µM (active)
75 | O=C(NNC(=O)c1ccncc1)c1ccncc1 | 6.77% [at 11.4 µM] | 

Row | Structure (SMILES) | activity, negative = inhibition | AC50
76 | COc1ccc(NC(=O)CSc2nnc(Cc3cccn3C)n2CCc2ccccc2)c(OC)c1 |  | 3.16 µM (active)
77 | Cc1noc(C)c1C(=O)N1CCC[C@@]2(CCN(C(=O)Nc3cccc(F)c3)C2)C1 |  | inactive
78 | COC(=O)[C@@]1(Cc2ccc(OC)cc2)[C@H]2c3cc(C(=O)N4CCCC4)n(Cc4ccc(Cl)c(C(F)(F)F)c4)c3C[C@H]2CN1C(=O)c1ccccc1 |  | inactive
79 | CN1CCN(c2ncc3nc(-c4cn(C)c5ccccc45)c(=O)n(C)c3n2)CC1 |  | inactive
80 | CN[C@@H]1[C@H](O[C@H]2[C@@H](O[C@@H]3[C@@H](O)[C@@H](O)[C@@H](N=C(N)N)[C@@H](O)[C@@H]3N=C(N)N)O[C@@H](C)[C@]2(O)CO)O[C@H](CO)[C@@H](O)[C@@H]1O |  | inactive
81 | COCCNc1ccnc(-c2c(C)noc2C)n1 |  | inactive
82 | O=C(c1cccc(F)c1)N1CCC2(CCCN(Cc3nccs3)C2)CC1 |  | inactive
83 | CC(C)n1cc(/C=C2/SC(=O)N(CC(=O)Nc3ccc4c(c3)OCO4)C2=O)c2ccccc21 |  | 5.01 µM (active)
84 | CC(C)(C)C(=O)N1CCC(O)(CS(=O)(=O)Cc2ccc(Cl)cc2)CC1 |  | inactive
85 | COc1cccc(OCCCOc2ccccc2C(C)C)c1 |  | 3.16 µM (active)
86 | CCn1c(SCC(=O)Nc2sc3c(c2C(N)=O)CCC(C)C3)nnc1-c1ccco1 (stereo not drawn) |  | 7.08 µM (active)
87 | CN(C)CC/C=C1\c2ccccc2COc2ccccc21 |  | inactive
88 | CCOc1ccc(C(=O)Nc2cccc(-c3cc4ccccc4oc3=O)c2)cc1[N+](=O)[O-] |  | 1.78 µM (active)
89 | C=C(C)[C@@H]1CC=C(C(=O)O)CC1 |  | inactive
90 | Cc1c(NC(=O)C2CCN(S(=O)(=O)c3ccc(Cl)cc3)CC2)c(=O)n(-c2ccccc2)n1C |  | inactive
91 | Cc1nnc(S(=O)(=O)c2ccc(N=Nc3c(N)nc(N)nc3N)cc2)s1 | 32.1% [at 11.4 µM] | 
92 | CCCCCC1=C2CNC(C)(C(=O)OC)C=C2C(C)C1=O (stereo not drawn) |  | 20 µM (active)
93 | Cc1ccc(S(=O)(=O)N(C)c2cc(S(=O)(=O)N3CCC(C)CC3)c(C)cc2C)cc1 |  | 3.16 µM (active)
94 | C=CCN=C1CC(C)(C)CC(=O)/C1=C(/O)CCC(=O)OC |  | 14.1 µM (active)
95 | CC(C(=O)NC1CCCC1)N(C(=O)c1ccc(-c2ccccc2)[nH]1)c1ccccc1F (stereo not drawn) |  | 3.98 µM (active)
96 | O=C(N/N=C/C1C(c2ccccc2)C1(Cl)Cl)c1cccc(Br)c1 (stereo not drawn) |  | 7.08 µM (active)
97 | N#Cc1cc(-c2ccccc2)cnc1Sc1ccc(Cl)cc1 |  | 4.47 µM (active)
98 | CC(C)(C)c1nc(SCC(=O)Nc2ccc(N3CCOCC3)cc2)c2ccccc2n1 |  | 10 µM (active)
